Most compounds without a hit are left out; they make up all but 4.4% or so of the library.
tim23-1 inh – tim23-1 yeast growth inhibition; S. cerevisiae tim23-1 growth, BacTiter-Glo luminescence, 24 h; inhibition, % at 20 µM; 330,000 compounds, 1.3% hits;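 active = growth inhibition of the mutant yeast at or above 50%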;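 also: temperature-sensitive mutant grown at 25 °C; plate controls were DMSO-treated mutant yeast for no effect and medium wells lacking yeast for full effect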
PfHsp90 set2 – growth inhibition of yeast expressing Plasmodium Hsp90. S. cerevisiae expressing PfHsp90, BacTiter-Glo ATP, 48 h; yeast lacking PDR1 and PDR3 efflux regulators. inhibition, % at 9.4 µM. 310,000 compounds, 0.32% hits;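 active = every replicate shows inhibition above about 80%, whatever the replicate mean, limit read from the data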;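 also: 0% = DMSO neutral controls and 100% = 20 µM radicicol positive controls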
tim10-1 inh – inhibits growth of tim10-1 mutant yeast | inhibition, % at 20 µM | 330,000 compounds, 2.2% hits | S. cerevisiae tim10-1 ts strain growth, BacTiter-Glo, 24 h;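 active = inhibition of at least 40%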;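 also: mutant grown at 25 °C; 0% = DMSO wells with yeast and 100% = wells holding no yeast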
TIM10 inh – growth inhibitors of TIM10 yeast strain. AID 463195. 330,000 compounds, 1.4% hits. inhibition, % at 10 µM. S. cerevisiae TIM10 strain growth, BacTiter-Glo luminescence, 24 h;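 active = inhibition of 40% or more at the single tested concentration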;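 also: wild-type TIM10 isogenic control strain grown at permissive 25 °C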
SKKanGAS inh – blocks kanamycin growth of S. pyogenes SKKanGAS strain; BacTiter-Glo, 6 h; inhibition, % at 7.5 µM; 300,000 compounds, 1.3% hits;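 active = mean replicate score, as percent of positive control median, at least 50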;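 also: strain carries kanamycin resistance gene driven by streptokinase promoter and grows in 40 µg/ml kanamycin; loss of luminescence reflects streptokinase promoter inhibition or plain growth inhibition; 0% = median of DMSO wells and 100% = positive control at its reference dose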
* = called active by the depositor; ? = inconclusive; . = no result given.

SMILES	tim23-1 inh	PfHsp90 set2	tim10-1 inh	TIM10 inh	SKKanGAS inh
COc1ccccc1-c1nnc(SCC(=O)Nc2ccc(N3CCOCC3)cc2)n1N	6	10	-1	4	.
COc1ccc(S(=O)(=O)N2CCN(Cc3cccnc3)CC2)cc1	0	15	-15	0	-4
CCc1ccc(OCC(=O)Oc2ccc([N+](=O)[O-])cc2)cc1	-2	4	-16	4	-3
C#CCOCCOCCOCCNc1nc(N2CCN(C(=O)[C@H](C)n3cc(CCC(=O)O)nn3)CC2)nc(N2CCN(C(=O)[C@H](CCCCN)n3cc(CCCC)nn3)CC2)n1	.	1	.	.	.
CN1c2ccccc2-c2ccccc2S1(=O)=O	.	-48	.	.	.
CCSC1=NC(C)(C)C=C(/C=C/c2ccc(Cl)cc2Cl)N1	36	3	34	4	-5
O=C(CCCN1C(=O)/C(=C\c2cccs2)SC1=S)Nc1cc([N+](=O)[O-])ccc1O	3	2	-9	-16	73*
CCCSC(=S)c1c(C)[nH]n(-c2ccccc2)c1=O	14	-58	14	17	89*
Cc1nc(SCc2nc3c(O)cccc3[nH]2)c2oc3ccccc3c2n1	14	8	9	6	.
O=C(Nc1nncs1)c1cccc(S(=O)(=O)N2CCc3ccccc32)c1	10	-19	2	-9	4
Cc1[nH]n(-c2ccc(Br)cc2)c(=O)c1/C=N/NC(=O)c1ccccc1	27	19	-42	-66	90*
Nc1ccc(Sc2ccccc2Cl)nc1	0	-6	8	-12	2
CN1CCN(c2c(F)cc3c(=O)c(C(=O)O)cn4c3c2OCN4C)CC1	-3	-5	3	-10	104*
Cc1ccc(C2=NC(C)(C)N=C2SCC(=O)Nc2ccc(Cl)cc2)cc1	20	134*	39	23	3
O=C(N/N=C\C=C\c1ccc([N+](=O)[O-])o1)c1cccs1	13	3	28	0	91*
Cc1csc(=O)n1CCC(=O)N(C)Cc1c(F)cccc1Cl	4	12	5	-10	.
Cn1nnnc1SCC1=C(C(=O)O)N2C(=O)C(NC(=O)Cn3nc(C(F)F)cc3C3CC3)C2SC1 (centres undefined)	10	-6	15	5	104*
CC(C)=CCc1c2c(c(O)c3c(=O)c4c(oc13)-c1cc(O)c(O)cc1OC4C=C(C)C)C=CC(C)(C)O2 (centres undefined)	11	.	25	-14	93*
C=CCc1cc(C=O)cc(OCC)c1OCc1ccc(Cl)cc1	10	-15	15	-12	8
Cc1nnc(SCc2ccc(Cl)c(Cl)c2)s1	6	-22	15	2	-5
C(=C\c1nc2ccccc2[nH]1)/c1ccccc1	43	78*	30	31	22
COc1ccc(-n2cc(CN3CCCC3)c(-c3cccc(F)c3)n2)cc1	3	-19	11	6	0
Cc1[nH]c2ccccc2c1/C=N/NC(=S)NC(C)C	47	.	39	40	-7
CC(=O)Nc1ccc(NC(=O)c2ccc(OCc3c(C)noc3C)cc2)cc1	-15	-12	-5	-18	.
O=Cc1c(-c2ccc(Cl)cc2)oc2ccc(O)cc12	26	.	-13	8	-2
SMILES	tim23-1 inh	PfHsp90 set2	tim10-1 inh	TIM10 inh	SKKanGAS inh
Cc1cc(COC(=O)C2N3C(=O)[C@@H](NC(=O)COc4ccccc4)[C@H]3SC2(C)C)on1 (some centres undefined)	23	-22	21	12	103*
Cc1cc(N/N=C/c2c(O)ccc3ccccc23)nc(-c2ccccc2O)n1	15	-19	31	3	85*
CCCCC1CCC(c2nc(-c3ccccn3)no2)CC1 (centres undefined)	28	.	36	30	61*
CN(C)CC1CCC/C(=C\c2ccc(OC(=O)c3ccc(Cl)cc3)cc2)C1=O (centres undefined)	.	3	.	.	.
Cc1[nH]n(-c2ncc(-c3ccccc3)s2)c(=O)c1C(c1ccc(Cl)cc1)C(C#N)C#N (centres undefined)	47	-29	34	31	61*
Oc1c(Cl)cc(CN2CCCCC2)c2cccnc12	16	2	11	13	24
O=C1/C(=C/c2c[nH]c3ccccc23)CCC/C1=C\c1c[nH]c2ccccc12	28	17	30	32	59*
COc1ccccc1NC(=S)N=Nc1c(O)[nH]c2ccc(Br)cc12	9	23	12	12	93*
Cc1ccc(NC(=O)c2cnc(SCC(=O)c3ccccc3)n(C)c2=O)cc1	-3	-10	-2	0	-6
Oc1[nH]c2ccc(Br)cc2c1N=NC(=S)NCC1CCCO1 (centres undefined)	21	4	30	23	81*
CCOC(=O)c1c(-c2ccc(OC)cc2)csc1/N=C/C1=C(O)CCCC1=O	21	5	24	7	57*
O=C(/C=C/c1ccccc1)NCCc1ccccc1	15	-2	-22	-11	100*
CC(=O)C(Sc1ncnc2sc3c(c12)CCCC3)C(C)=O	41	-88	21	34	48
NC1CCN(c2nc3c(cc2F)c(=O)c(C(=O)O)cn3-c2ccc(F)cc2F)C1 (centres undefined)	-23	-12	3	6	103*
COc1ccc2nc(-c3ccccc3)nc(C3CCCCC3)c2c1	21	-2	26	10	13
COc1ccccc1C(NC(C)=O)c1cc(Cl)c2cccnc2c1O (centres undefined)	36	-19	31	17	100*
O=S(=O)(c1ccc(F)cc1)c1nc(-c2ccccc2)oc1N1CCOCC1	27	4	28	3	54*
C[C@H](CO)N1C[C@H](C)[C@@H](CN(C)S(=O)(=O)c2ccccc2)Oc2c(NC(=O)NC3CCCCC3)cccc2C1=O	16	9	6	0	.
O=C(NCC1CCCO1)c1c(O)nc2sccn2c1=O (centres undefined)	35	.	3	-8	.
Cc1ccc(OC/C(O)=C(\C#N)c2nc3ccccc3s2)cc1	0	9	-4	10	57*
CC(C)CN1C(=S)SC(C)(C)C1n1oc(=O)n(-c2ccc(Cl)cc2)c1=O (centres undefined)	31	.	13	22	71*
C=CC1=C(C(=O)O)N2C(=O)[C@@H](NC(=O)/C(=N\O)c3csc(N)n3)[C@H]2SC1 (stereo in doubt)	-17	-4	5	3	107*
O=C(/C=C/c1ccc(Cl)cc1)Nc1cc(S(=O)(=O)N2CCOCC2)ccc1N1CCOCC1	21	.	26	4	.
CCc1c(C2(O)CCCCC2)[nH]c2ccc(C(F)(F)F)cc12	-2	23	24	-1	69*
Cn1cc(C(=O)c2ccc(Cl)cc2Cl)cc1C(=O)N/N=C(\N)COc1cccc(C(F)(F)F)c1	19	26	26	12	59*
Cc1c(Cl)cccc1NC(=S)NCc1cccs1	26	8	37	36	12
O=C(Nc1ccccc1C(=O)Nc1nnc(C(F)(F)F)s1)c1ccccc1Cl	10	-3	7	9	101*
CC(C)c1ccc(OCC(=O)NNC(=S)NC(=O)C2CC2)cc1	12	?	-18	1	96*
